According to PubChem BioAssay (NCATS):
Where “and” joins values, the source holds several entries; their conditions need not be identical. Identical values can stand only once. Unmarked numbers belong to inactive results. Inconclusive results are not listed. Where a call stands in place of a potency, no number is given. Calls of active or inactive are those of the source. Unless noted, the call rests on the fitted dose curve; in most records, active means well fitted curve in the direction sought with a large enough effect; inconclusive means small, poorly fitted or top-dose-only effect, or another doubt; inactive means no such curve, though single readings can be large; an effect the other way counts as inactive or inconclusive.

Tests used:
[1] = target: Mitogen-activated protein kinase 10 (Mus musculus) (UniProt Q61831); assay: JNK3 AlphaScreen Assay (AID 530; active means well fitted curve in either direction with a large enough effect, not every such curve was filed as active;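 further: kinase came from lysate of stimulated human HepG2 cells; signal reports phosphorylation of biotinylated GST-cJun 1-79 at Ser73 with 10 µM ATP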)
How it was run: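 Phosphorylation of biotinylated GST-cJun(1-79) at Ser73 is measured by AlphaScreen proximity luminescence. Enzyme is JNK3 in HepG2 lysates activated with interleukin-1beta and tumor necrosis factor alpha; ATP is 10 uM final.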

[2] = Cell Viability - Renal Proximal Tubule (AID 545);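 further: cells exposed to compound for 40 hours; nearly all actives have a fitted effect of over 40% in size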
How it was run: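 Cytotoxicity is scored as a concentration-dependent drop in cellular ATP in primary rat renal proximal tubule cells exposed for 40 hr. AC50 derives from Hill modelling.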

[3] = Cellular Toxicity (caspase-3) Hek293 (AID 664); details: HEK293 caspase-3 activation, DMSO = 0%, 100 µM tamoxifen = 100%; at 92.2 µM (top of the series);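 further: cells exposed to compound for 16 h at 37 °C before readout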
How it was run: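 Concentration-response qHTS: caspase 3/7 activation measured by luminescent aminoluciferin substrate cleavage after 16 h compound exposure of Hek 293 cells. AC50 from Hill equation, with DMSO as basal and 100 uM tamoxifen as 100%.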

[4] = Cell Viability - LYMP1-003 - Assay at 40 hr (AID 964); further: nearly all actives have a fitted effect of over 60% in size; further: potency means the concentration at half of the fitted maximal effect
How it was run: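 Viability is taken as cellular ATP, read by CellTiter-Glo luminescence after 40 h of compound exposure at 37 C. Cells: human lymphoblastoid line LYMP1-003 at 2500/well; AC50 values derived by Hill-equation fitting of concentration-response data.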

[5] = Cell Viability - LYMP2-003 (AID 965);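 further: cells exposed to compounds for 24 h before reading; nearly all actives have a fitted effect of over 50% in size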; further: potency means the concentration at half of the fitted maximal effect
How it was run: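 Acute cytotoxicity is scored as a concentration-dependent drop in intracellular ATP, measured by luciferase luminescence in human lymphoblastoid cells treated for 24 hours at 37 C. AC50 values derive from Hill-equation modelling.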

[6] = Cell Viability - LYMP2-011 (AID 969); further: nearly all actives have a fitted effect of over 60% in size; further: potency means the concentration at half of the fitted maximal effect
How it was run: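 Cytotoxicity qHTS with ATP content as read-out: lymphoblastoid cells (2500/well) exposed to compound for 24 h at 37 C, then luciferase luminescence measured. Concentration-response data fitted with the standard Hill equation to give AC50.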

[7] = Cell Viability - LYMP2-017 (AID 972); further: nearly all actives have a fitted effect of over 55% in size
How it was run: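 CellTiter-Glo luminescence (cellular ATP, 30 min RT) measured cytotoxicity after 24 hr compound treatment at 37 C. Cells were a human lymphoblastoid line, LYMP2-017, plated at 2500/well and incubated 5 hr first; concentration-response fitted with Hill equation for AC50.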

[8] = Cell Viability - LYMP2-019 (AID 973); further: nearly all actives have a fitted effect of over 55% in size; further: potency means the concentration at half of the fitted maximal effect
How it was run: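 AC50 values come from Hill-equation fits of luminescent intracellular ATP (CellTiter-Glo, 30 min, room temperature) following 24 h compound exposure at 37 C. Cells: LYMP2-019 lymphoblastoid line, 2500 per well, in complete culture medium.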

[9] = Cell Viability - LYMP2-021 (AID 974); further: nearly all actives have a fitted effect of over 55% in size; further: potency means the concentration at half of the fitted maximal effect
How it was run: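 AC50 values come from Hill-equation fits to CellTiter-Glo luminescence (ATP content), read after 24 hour compound exposure at 37 C of 2500 LYMP2-021 lymphoblastoid cells/well; tetraoctylammonium bromide as positive control.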

[10] = Cell Viability - LYMP2-002 (AID 977)
How it was run: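 In this qHTS viability screen, 2500 human lymphoblastoid cells per well receive compound for 24 hr at 37 C, and luciferase-based ATP luminescence gives the viability signal. Tetraoctylammonium bromide serves as positive control.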

[11] = Cell Viability - LYMP2-006 (AID 978); further: nearly all actives have a fitted effect of over 60% in size; further: potency means the concentration at half of the fitted maximal effect
How it was run: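 Concentration-dependent loss of intracellular ATP in a human lymphoblastoid line after 24 hr treatment at 37 C was measured by CellTiter-Glo luminescence, with AC50 values obtained from standard Hill-equation modelling.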

[12] = Cell Viability - LYMP2-010 (AID 981); further: nearly all actives have a fitted effect of over 55% in size; further: potency means the concentration at half of the fitted maximal effect
How it was run: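 CellTiter-Glo ATP luminescence measured cytotoxicity after 24 h compound exposure at 37 C. LYMP2-010 cells were seeded at 2500/well, with tetraoctylammonium bromide as control; concentration-response curves gave AC50 values by the Hill equation.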

[13] = Cell Viability - LYMP2-014 (AID 983); further: nearly all actives have a fitted effect of over 50% in size; further: potency means the concentration at half of the fitted maximal effect
How it was run: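 Intracellular ATP loss, read by luciferase luminescence, measures acute cytotoxicity after 24 h compound exposure of lymphoblastoid LYMP2-014 cells (2500/well, 37 C). Concentration-response data fitted to the Hill equation for AC50.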

[14] = Cell Viability - LYMP2-020 (AID 986); further: nearly all actives have a fitted effect of over 55% in size; further: potency means the concentration at half of the fitted maximal effect
How it was run: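 Cytotoxicity in qHTS format: luminescent ATP readout from CellTiter-Glo after 24 h compound exposure at 37 C in complete medium. LYMP2-020 lymphoblastoid cells were seeded at 2500/well; concentration-response data fitted to the Hill equation for AC50.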

[15] = Cell Viability - LYMP2-022 (AID 987); further: nearly all actives have a fitted effect of over 55% in size; further: potency means the concentration at half of the fitted maximal effect
How it was run: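 Cytotoxicity read as decreased cellular ATP (CellTiter-Glo luminescence, 30 min room temperature) after 24 hours compound exposure of 2500 lymphoblastoid LYMP2-022 cells/well at 37 C. Concentration-response data fitted with standard Hill equation for AC50.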

[16] = target: Voltage-gated inwardly rectifying potassium channel KCNH2 (Homo sapiens) (UniProt Q12809); assay: qHTS Assay for Small Molecule Inhibitors of the Human hERG Channel Activity (AID 588834);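 further: U2OS cells transduced with hERG by BacMam; top concentration of the series differs between compounds; lower thallium flux fluorescence means stronger hERG block; nearly all actives have a fitted effect of over 50% in size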
How it was run: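 Cells were infected with hERG-BacMam virus for 4 hrs at room temperature, grown overnight, then seeded at 2000/well. After dye loading and roughly 10 min compound treatment, thallium influx was triggered and fluorescence recorded.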

[17] = qHTS assay for small molecule activators of the nuclear factor-kappa B (NF-kB) signaling pathway (AID 651749; active means well fitted activation curve with a large enough effect in the signal ratio; the % refers to the signal ratio); details: NF-kB-bla ME-180 cells, beta-lactamase FRET ratio, 16 h; active compounds read high
How it was run: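 Human ME-180 cervical cells with an NF-kB-bla construct; compounds added via 23 nL pin transfer, DMSO as vehicle; incubation 16 hr. Reporter activity measured by FRET disruption.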

[18] = qHTS assay for small molecule activators of the human pregnane X receptor (PXR) signaling pathway (AID 720659; call rule not given here)
[19] = Cell Viability - LYMP2-009 (AID 968); further: nearly all actives have a fitted effect of over 55% in size; further: potency means the concentration at half of the fitted maximal effect
[20] = Cellular Toxicity (caspase-3) Jurkat (AID 655); details: Jurkat caspase-3 activation, luminescence; caspase-3 activation: at 92.2 µM (top of the series), DMSO = 0%, tamoxifen = 100%;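 further: cells exposed to compound for 16 h at 37 °C before reading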
How it was run: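 Caspase 3/7 activation is scored as increased luminescence in Jurkat cells cultured with compound for 16 hours in complete medium. AC50 values come from Hill fits of qHTS concentration-response data normalized to DMSO and 100 uM tamoxifen controls.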

Chain of Voltage-gated inwardly rectifying potassium channel KCNH2 (Homo sapiens) (Q12809 whole entry, looked up): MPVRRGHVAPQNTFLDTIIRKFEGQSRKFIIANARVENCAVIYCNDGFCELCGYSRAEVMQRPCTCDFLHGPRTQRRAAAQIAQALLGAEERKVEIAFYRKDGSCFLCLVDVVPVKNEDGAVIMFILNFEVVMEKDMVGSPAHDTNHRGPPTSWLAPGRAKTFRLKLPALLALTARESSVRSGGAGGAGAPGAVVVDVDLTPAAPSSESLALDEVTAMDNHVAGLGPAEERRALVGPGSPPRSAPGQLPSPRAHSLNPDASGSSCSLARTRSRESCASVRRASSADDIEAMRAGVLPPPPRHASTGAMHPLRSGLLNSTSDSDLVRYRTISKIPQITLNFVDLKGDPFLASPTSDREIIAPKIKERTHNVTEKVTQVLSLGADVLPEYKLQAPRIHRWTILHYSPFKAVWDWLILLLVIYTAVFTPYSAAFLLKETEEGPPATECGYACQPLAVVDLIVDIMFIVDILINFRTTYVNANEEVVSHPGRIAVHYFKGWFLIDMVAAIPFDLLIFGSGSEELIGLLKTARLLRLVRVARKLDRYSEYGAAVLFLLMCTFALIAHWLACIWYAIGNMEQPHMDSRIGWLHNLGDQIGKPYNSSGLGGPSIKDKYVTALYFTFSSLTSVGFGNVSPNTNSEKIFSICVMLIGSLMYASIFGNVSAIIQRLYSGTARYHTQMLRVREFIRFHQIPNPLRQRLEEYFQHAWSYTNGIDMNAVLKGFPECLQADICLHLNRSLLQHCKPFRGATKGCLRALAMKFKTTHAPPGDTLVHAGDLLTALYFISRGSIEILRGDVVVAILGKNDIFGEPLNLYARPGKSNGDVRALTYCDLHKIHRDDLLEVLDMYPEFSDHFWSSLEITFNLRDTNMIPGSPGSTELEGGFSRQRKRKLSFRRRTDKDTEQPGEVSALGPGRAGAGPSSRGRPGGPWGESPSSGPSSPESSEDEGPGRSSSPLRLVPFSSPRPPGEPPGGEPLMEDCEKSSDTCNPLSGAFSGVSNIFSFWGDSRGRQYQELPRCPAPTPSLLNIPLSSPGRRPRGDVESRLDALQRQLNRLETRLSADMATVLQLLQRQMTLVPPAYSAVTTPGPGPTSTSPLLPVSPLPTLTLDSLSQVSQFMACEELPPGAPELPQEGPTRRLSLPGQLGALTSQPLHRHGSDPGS

Compound	Potency [1]	outcome [2]	caspase-3 activation [3] [%]	Potency [4]	Potency [5]	Potency [6]	Potency [7]	Potency [8]	Potency [9]	Potency [10]	Potency [11]	Potency [12]	Potency [13]	Potency [14]	Potency [15]	Potency [16]	activation [17]	outcome [18]	Potency [19]	caspase-3 activation [20] [%]
N#CC(Cl)(Cl)Cl	inactive	inactive	1.68	inactive	inactive	inactive	inactive	inactive	inactive	inactive	inactive	inactive	inactive	inactive	inactive	inactive	-0.633%	inactive	–	–
CN1CSC(=S)N(C)C1	–	inactive	–	39.8 µM (active)	–	39.8 µM (active)	–	31.6 µM (active)	–	–	39.8 µM (active)	20 µM (active)	15.8 µM (active)	39.8 µM (active)	10 µM (active)	inactive	-0.197% and -1.34%	–	31.6 µM (active)	–
O=[N+]([O-])c1c(Cl)c(Cl)c(Cl)c(Cl)c1Cl	inactive	inactive	2.86	inactive	inactive	inactive	inactive	inactive	inactive	inactive	inactive	–	inactive	inactive	inactive	inactive	-2.45% and -1.33%	inactive	inactive	0.645
CCCCC(CC)COC(=O)c1ccc(C(=O)OCC(CC)CCCC)c(C(=O)OCC(CC)CCCC)c1 (centres undefined)	inactive	–	–	inactive	inactive	inactive	inactive	inactive	–	–	inactive	inactive	inactive	inactive	inactive	inactive	1.1%	inactive	inactive	–
Nc1ccc([N+](=O)[O-])cc1N	inactive	inactive	–	–	–	inactive	inactive	inactive	–	inactive	–	–	–	inactive	inactive	inactive	–	–	inactive	17.7
CCN(N=O)C(N)=O	inactive	inactive	0.506	inactive	inactive	inactive	inactive	inactive	inactive	inactive	inactive	inactive	inactive	inactive	–	inactive	-1.14%	inactive	inactive	0.577
C=CCCC#N	–	inactive	-0.209	inactive	inactive	inactive	inactive	inactive	inactive	–	inactive	–	inactive	inactive	inactive	inactive	0.189%	inactive	inactive	-1.73
O=C(O)C(Br)Br	inactive	inactive	-1.18	inactive	inactive	inactive	inactive	inactive	inactive	inactive	inactive	–	inactive	inactive	–	inactive	-1.25%	inactive	inactive	–
Nc1cc(Cl)cc(C(=O)O)c1Cl	inactive	inactive	-1.19	inactive	inactive	inactive	inactive	inactive	inactive	–	inactive	inactive	inactive	inactive	inactive	inactive	–	inactive	inactive	-0.545
C(CCOCC1CO1)COCC1CO1 (centres undefined)	inactive	inactive	–	–	–	inactive	–	inactive	inactive	inactive	inactive	–	inactive	inactive	–	inactive	0.765%	inactive	inactive	15.1
CN(C)c1ccc(N)cc1	–	–	2.4	39.8 µM (active)	50.1 µM (active)	–	–	–	63.1 µM (active)	–	50.1 µM (active)	50.1 µM (active)	–	–	50.1 µM (active)	–	–	–	50.1 µM (active)	-4.87
CN(C)c1ccc(N(C)C)cc1	inactive	inactive	-1.04	inactive	–	–	–	–	–	inactive	–	50.1 µM (active)	–	–	39.8 µM (active)	–	0.946%	inactive	–	1.91
O=[N+]([O-])c1ccccc1CCl	–	inactive	–	inactive	inactive	–	–	63.1 µM (active)	–	inactive	–	–	–	–	–	inactive	0.905%	inactive	–	-0.153
Cc1cc(C)cc(OP(=O)(Oc2cc(C)cc(C)c2)Oc2cc(C)cc(C)c2)c1	–	–	1.43	inactive	inactive	inactive	–	inactive	inactive	inactive	–	–	inactive	inactive	inactive	–	–	–	inactive	0.111
CC(C)[N+](=O)[O-]	inactive	inactive	-0.5	inactive	inactive	inactive	inactive	–	inactive	inactive	inactive	inactive	inactive	inactive	inactive	inactive	-0.258%	inactive	inactive	1.63
